Among all 150,000 compounds or so, about 540 (0.36%) showed an effect of 50% or more. The list comes from a sample in which strong results are over-represented; it also holds similar structures and randomly drawn compounds.

The % Inhibition is the relative decrease from the control value, in per cent.

This assay deals with Plasmodium falciparum. Kind of assay: Primary screen in NF54 nanoGlo assay, in single point, at 2uM, 72h; a lower Z score goes with more inhibition. The conditions noted are these: timepoint 72 hour. It is filed as functional, Erythrocyte.
With `CCCCc1ccc(NCc2c[nH]c3ccccc23)cc1`, the “% Inhibition” value is recorded as 1% and the Z score was -0.17.

Consider `Cc1ccc(Oc2nc(N3CCOCC3)nc3c2CN(S(=O)(=O)c2cccc(Cl)c2)CC3)cc1`, for which the “% Inhibition” value is 8% and the Z score was -1.2.

On to `CN1CCC[C@@H]1CCNC(=O)c1ccc2nc(-c3ccc(F)cc3)cn2c1`, for which the “% Inhibition” value is 8% and the Z score was found to be -1.12.

On to `CN1C[C@@H](N)C[C@H]1c1nc(COc2ccc(F)cc2)nn1CC(F)(F)F`, for which the “% Inhibition” value is recorded as 1% and the Z score is -0.2.

For the compound `CCn1nc(-c2ccc(OC)cc2F)cc1C(=O)NCCN1CCCCC1`, the “% Inhibition” value is on record as -17% and the Z score stood at 2.1.

`CCN1CCOC(C(=O)N2CCCC(COc3ccccc3)C2)C1` (configuration not stated): the “% Inhibition” value is -11% and the Z score is 1.91.

Regarding `COc1ccc(-c2nc3ccc(Cc4ccc5nc(-c6ccc(OC)cc6)c(-c6ccc(OC)cc6)nc5c4)cc3nc2-c2ccc(OC)cc2)cc1`, the “% Inhibition” value is given as 11% and the Z score came to -2.21.

Turning to `O=C(NCC1CCOCC1)c1ccc(-c2ccc(Cl)cn2)cc1`, the “% Inhibition” value is on record as 7% and the Z score is on record as -1.01.

`Cc1nnc(COc2cccc3c2OCCO3)s1`: the “% Inhibition” value is given as -12% and the Z score is 2.16.

Consider `COc1ccc(CCNC(=O)c2cc3c(=O)[nH]c(C)cn3n2)cc1OC`, for which the “% Inhibition” value is 61% and the Z score amounted to -7.83.

Take `CC(=O)Oc1ccc(N2C(=O)[C@@H]3[C@H](Cc4ccccc4)N[C@]4(C(=O)Nc5c4ccc(Cl)c5C)[C@@H]3C2=O)cc1`: the “% Inhibition” value is reported as -4% and the Z score is listed as 0.38.

As for `COc1ccc(-c2c[n+](-c3ccc(Cl)cc3)c3n2CCCCC3)cc1`, the “% Inhibition” value is listed as 64% and the Z score was -6.22.

As to `COCCN(CCOC)C[C@H](O)Cn1c(-c2ccccc2)c(-c2ccccc2)c2cc(C)ccc21`, the “% Inhibition” value was 0% and the Z score turned out to be 0.06.

With `COC(=O)[C@@H]1C[C@@H](O)CN1Cc1ccncc1Cl`, the “% Inhibition” value was -4% and the Z score is reported as 0.5.

In the case of `COc1ccc(C(=O)C[n+]2nc(CNc3ccc(Br)cc3)n3c2CCCCC3)cc1`, the “% Inhibition” value stood at 78% and the Z score is -12.51.

For `O=C(Nc1nncs1)c1occc1-c1ccccc1`, the “% Inhibition” value is on record as -6% and the Z score was 0.51.

As for `O=C1NC(=O)[C@@H]2CN(S(=O)(=O)c3cc(F)cc(Cl)c3)C[C@H]12`, the “% Inhibition” value turned out to be 37% and the Z score was 0.7.

Take `O=C(Cn1cnc2ccc(Cl)cc2c1=O)NCCCc1ccccc1`: the “% Inhibition” value is given as 2% and the Z score was -0.27.

As to `O=C(Nc1cccc(S(=O)(=O)NC2=NCCC2)c1)c1cc(Cl)c2c(c1)OCCCO2`, the “% Inhibition” value is -11% and the Z score is on record as 1.51.

`Cc1nnc(CN(C)Cc2c[nH]cn2)s1`: the “% Inhibition” value is given as 4% and the Z score worked out at -0.58.

With `COc1nc(NCC2CCN(CC(C)C)CC2)ncc1F`, the “% Inhibition” value is given as -2% and the Z score came to 0.24.

Consider `O=C(Nc1nncs1)c1cccc(C(=O)Nc2nncs2)n1`, for which the “% Inhibition” value is 77% and the Z score was -14.68.

For `COc1ccc(Cc2n[nH]c3c2CN(Cc2nccs2)CC3)cc1OC`, the “% Inhibition” value is 6% and the Z score was found to be -0.85.

As for `O=C(N1CCCN(C2CCC2)CC1)C1(c2ccccc2)CCOCC1`, the “% Inhibition” value is listed as -14% and the Z score is recorded as 2.36.

On to `CC(C)CC[C@@]1(C2CC2)NC(=O)N(Cc2ccc(C#N)cn2)C1=O`, for which the “% Inhibition” value is on record as -14% and the Z score was found to be 2.83.

With `Cc1cc(C)cc(OC[C@@H](O)CNC(C)(C)CC(C)(C)C)c1`, the “% Inhibition” value is listed as -3% and the Z score is 0.43.

Turning to `CCN1CCN(c2cccc(NC(=O)c3ccc4[nH]c5ccccc5c(=O)c4c3)c2)CC1`, the “% Inhibition” value is on record as 92% and the Z score was -9.25.

For the compound `COc1ccc2cc3n(c2c1)C[C@@](C)(C(=O)NC1CCCCCC1)N(CCN1CCCCCC1)C3=O`, the “% Inhibition” value is 2% and the Z score is -0.31.

As for `O=C(NC1CC1)c1ccccc1C(=O)c1ccc(F)cc1`, the “% Inhibition” value is -8% and the Z score turned out to be 1.02.

Turning to `CN1C(=O)CC[C@@]12CCN(C(=O)Nc1ccc3c(c1)OCCO3)C2`, the “% Inhibition” value amounted to -5% and the Z score is 0.78.

With `Cc1cc(N2CCC[C@H](CNC(=O)CN3CCOCC3)C2)nc2cc(F)ccc12`, the “% Inhibition” value is reported as -15% and the Z score was 1.9.

On to `O=c1[nH]c(=O)n(S(=O)(=O)c2ccccc2)cc1F`, for which the “% Inhibition” value amounted to 90% and the Z score is recorded as -12.13.

For `CCOC(=O)N1CCC(n2ccnc2-c2nccn2C(C)C)CC1`, the “% Inhibition” value worked out at -11% and the Z score is 1.32.

As to `COc1ccccc1-c1cc2nc(C)cc(N3CCN(Cc4ccccc4)CC3)n2n1`, the “% Inhibition” value was -10% and the Z score is given as 1.85.

Turning to `NS(=O)(=O)c1ccc(CCNc2nc(-c3ccccc3)nc3ccccc23)cc1`, the “% Inhibition” value was 39% and the Z score is on record as 0.27.

As for `O=C(c1nnn(-c2ccccc2Cl)c1-c1cccnc1)N1CCN(c2ccccc2)CC1`, the “% Inhibition” value is on record as -8% and the Z score is given as 0.9.

`O=S1(=O)NC[C@H](O)CNC[C@@]2(COc3cc(-c4ccccc4)ccc31)C[C@@H](O)[C@@H](O)C2`: the “% Inhibition” value is listed as -14% and the Z score turned out to be 1.78.

As to `Nc1nc(N2CCN(c3ccc(F)c(Cl)c3)CC2)cc([C@H]2C[C@@H](N)C2)n1`, the “% Inhibition” value was found to be 49% and the Z score is -3.16.

Turning to `COc1cc2ncc3c(-c4ccccc4)n[nH]c3c2cc1OC`, the “% Inhibition” value is recorded as 9% and the Z score is -0.99.

With `COc1cccc(CN2CC[C@H]3C(=O)NCCCCCCN(Cc4ccncc4)[C@@H]3C2)n1`, the “% Inhibition” value is listed as -5% and the Z score was 0.65.

For the compound `CN(C)c1ccc(NC(=O)Cc2cnn(-c3ccccc3)c2)cn1`, the “% Inhibition” value is recorded as -12% and the Z score was 1.6.
